# From PubChem
# RMI-FANCM inh – RMI-FANCM interaction inhibition; FP signal (polarization) at 33 µM; AID 1159607; hit rate 0.58% among 70,000; Fluorescence polarization, RMI core complex with F-MM2 peptide; stronger effect = lower value; in the data active = FP signal below about 40
# Hits are given with their value; i = inactive. This is one part of a sample in which hits are shown more often than they occur.
SMILES,RMI-FANCM inh
Oc1c(Cl)cc(Cl)cc1/C=N\NCCc1ccccn1,i
C(=N/Nc1nc2ccccc2s1)/c1ccco1,i
CCCCCOc1ccc(C(=O)NN)cc1,i
CCNc1nc(SCc2ccc([N+](=O)[O-])cc2)nc2sc3c(c12)CCN(C)C3,-31
CCCCCCCCCCCCCCCC[N+](C)(C)C,34
CCc1c2c(nc3sc(C(=O)Nc4ccc(-c5nc6ccccc6s5)cc4)c(N)c13)CC(C)(C)CC2=O,i
C(/C=C/c1ccco1)=N/Nc1nnc(-c2ccccc2)c(-c2ccccc2)n1,21
CCOc1cccc2cc(-c3csc(NC(=O)c4ccc(S(=O)(=O)N5CCCc6ccccc65)cc4)n3)oc12,i
N#Cc1c(SCC(=O)c2ccc(O)c(O)c2)nc2c(c1-c1ccc(OCc3ccccc3)cc1)CCCC2,24
O=C(OCC#CCOC(=O)c1ccccc1)c1ccccc1,i
COc1ccc(/C=N\N=C2\NC(=O)C(CC(=O)Nc3sc4c(c3C#N)CCCC4)S2)cc1 (stereo not given),i
Cn1cc(NC(=O)Nc2ccc3c(c2)OCO3)c2ccccc21,i
O=C(c1cccs1)N1CCc2ccc(NS(=O)(=O)Cc3ccc(F)cc3)cc2C1,i
N#C/C(=C\c1ccc(-c2cccc(C(F)(F)F)c2)o1)C(N)=S,i
CC1CCCCN1C(=O)C12CCC(C)(/C(=N\O)C1)C2(C)C (stereo not given),25
COC(=O)/C(C#N)=C\c1cc([N+](=O)[O-])ccc1N1CCCC1,i
O=C(CCN1CCOCC1)N/N=C\c1ccc(OC(=O)c2cccnc2)cc1,i
CCOc1ccc(NC(=O)CSc2nc(-c3cccc([N+](=O)[O-])c3)cs2)cc1,i
N#Cc1c(SCC(=O)Nc2ccccc2)nc2c(c1-c1ccc(OCc3ccccc3)cc1)CCCC2,i
CCOC(=O)c1c(NC(=S)NC(=O)CN2C(=O)C3C4C=CC(C4)C3C2=O)sc(C)c1C (stereo not given),i
CO/N=C(/C(=O)NC1C(=O)N2C(C(=O)O)=C(COC(C)=O)CSC12)c1csc(N)n1 (stereo not given),i
Cc1ncc(CO)c(/C=N\O)c1O,i
CCCN1CCCc2cc(CCNC(=O)C(C)(C)C)ccc21,16
CCn1c(SCC(=O)Nc2ccc3c(c2)OCO3)nnc1-c1cccn(C)c1=O,i
Cc1nnsc1C(=O)O,i
Cc1ccc(C2C3=C(CCCC3=O)Nc3nc(SC(C)C)[nH]c(=O)c32)s1 (stereo not given),i
CCN1CCCc2cc(CCNC(=O)NC(C)(C)C)ccc21,i
CCCCOc1ccc(C(=O)NCCc2ccc3c(c2)CCCN3C)cc1,i
CCc1c2c(nc3sc(C(=O)c4ccc(Cl)c(Cl)c4)c(N)c13)CC(C)(C)CC2=O,-31
CCOC(=O)CNC(=O)CSc1ccc(Cl)cc1,i
